From PubChem BioAssay
Only some compounds are listed: those with a hit (about 0.93% of all), similar ones and a draw of the others.
TAR Tat displ: TAR RNA-Tat peptide displacers, HIV-1, primary screen, biochemical, FRET, FAM/TAMRA-labeled Tat; HIV-1 TAR RNA, Tat peptide displacement FRET; hits give high values; z-score (no concentration beside the values); actives 0.6% (n = 100,000); AID 1259389, 2018; active = z-score of 3 or more in at least 2 runs
CDC25B CDK2 inh: primary biochemical HTRF screen for blockers of M-phase inducer phosphatase 2 binding to CDK2/cyclin A; HTRF CDC25B-CDK2/CyclinA binding, anti-His/anti-Flag; hits give high values; P30305+P24941; actives 0.72% (n = 94,000); z-score (concentration not given with the values); in the data active = z-score above about 3.2
* hit, by the source's call; · = no result given.

SMILES | TAR Tat displ | CDC25B CDK2 inh
COC(=O)C(CO)Nc1ncnc2onc(C)c12 (stereo unspecified) | 0.09 | ·
COc1ccc(Br)cc1CNc1cc(C)cc(C)c1 | 0.4 | -2.1
Oc1ccc(CN2CCCCC2)c2cccnc12 | 1.3 | 14*
COc1ccc(S(=O)(=O)Oc2ccc(C)cc2[N+](=O)[O-])cc1OC | · | -0.99
CCn1cc(C(=O)N2CCc3ccccc32)c(=O)c2cc(S(=O)(=O)N3CC(C)CC(C)C3)ccc21 (stereo unspecified) | 1.9 | -0.41
COc1ccc2nc(NC(=O)Nc3cc(Cl)c(OC)cc3OC)sc2c1 | 5.3* | 1.3
CCOc1cc(C2CC(=O)N3CN(c4ccc(C)c(C)c4)CSC3=C2C#N)ccc1O (stereo unspecified) | 2.2 | 1.9
O=C1c2ccccc2C(=O)N1c1cccc(-c2csc(Nc3cccc4ccccc34)n2)c1 | · | 19*
O=c1c(O)cccc2c([C@H]3Oc4cc(O)cc(O)c4C[C@H]3O)cc(O)c(O)c12 | 12* | ·
Cc1nn2c(c1-c1cccc(Cl)c1)NCN(Cc1ccccc1)C2 | 0.7 | -0.89
Cc1cc(NC(=O)C2CC3CCCN3C23C(=O)Nc2ccccc23)ccc1Br (stereo unspecified) | -0.39 | ·
CC(C)(C)OC(=O)NCC(=O)NNC(=S)NCc1ccccc1 | · | -1.7
CC(C)CCN1CSC2=C(C#N)C(c3ccc(F)cc3)CC(=O)N2C1 (stereo unspecified) | -0.59 | 5*
CC1CCCC(NC(=O)C2(C)Cn3c(cc4occc43)C(=O)N2Cc2ccco2)C1C (stereo unspecified) | 4.2 | ·
O=S(=O)(NCCc1csc(-c2ccc(F)cc2)n1)c1ccc2c(c1)CCCC2 | 2.5 | ·
O=C(NCc1ccco1)c1ccc2c(=O)[nH]c3c(C(=O)NC4CCCC4)sc(=S)n3c2c1 | 16* | ·
O=S(=O)(Nc1cc(C(F)(F)F)ccc1F)c1cc(C(F)(F)F)ccc1Cl | · | -1.7
Cc1sc2ncnc(Nc3ccc4c(c3)OCO4)c2c1C | 0.84 | ·
COCCOC(=O)c1c(C)oc2ccc(NS(=O)(=O)c3cc(C)ccc3C)cc12 | · | -3.5
NC(N)=NS(=O)(=O)c1ccc(N/C=C\C(=O)c2ccc3ccccc3c2)cc1 | · | 18*
O=C(Nc1ccc(C(=O)NC2CCCCC2)cc1)C1=CSCCO1 | 2.9 | ·
CC1CCCN(S(=O)(=O)c2cccc(-c3cn4cc(Cl)ccc4n3)c2)C1 (stereo unspecified) | 0.83 | -2.1
Nc1cccc(/C=C/c2nc3ccc(N)cc3[nH]2)c1 | 2 | 12*
O=c1[nH]cnc2nn(-c3ccccc3)cc12 | 4* | 1.2
c1ccc(N2CCN(c3nc4ccccc4n4cnnc34)CC2)nc1 | -0.8 | 0.39
SMILES | TAR Tat displ | CDC25B CDK2 inh
Cn1c(=O)oc2cc(S(=O)(=O)N3CCCC(C(=O)N4CCN(C5CCCCC5)CC4)C3)ccc21 (stereo unspecified) | -0.02 | -0.58
CCSc1nccc(C(F)(F)F)c1C(=O)Nc1c(C)cccc1C | · | -1.2
Nc1c(C(=O)NCc2ccco2)sc2nc(-c3ccncc3)ccc12 | -3.5 | 12*
CCCCCCCCCCCCCCCCCCN=C(C)N | · | 4.5*
COC(=O)c1[nH]c2sc3c(c2c1NC(C)=O)CCCC3 | -0.25 | 4.7
CCOc1ccc(Br)cc1CNc1ccc2[nH]c(=O)[nH]c2c1 | -4.5 | 7.5*
CC1CCN(S(=O)(=O)c2ccc(NC(=O)/C=C/c3cccc4ccccc34)cc2)CC1 | · | -9.4
Oc1c(CN2CCOCC2)ccc2cccnc12 | 0.41 | 1.3
O=C(O)CN1C(=O)/C(=C\c2ccc(-c3cccc4c3C(=O)c3ccccc3C4=O)o2)SC1=S | · | 10*
N#CC1=C(N)Oc2c(oc(CO)cc2=O)C1c1ccccc1Cl (stereo unspecified) | · | 0.44
N#CC1=C2SCN(c3ccc(Br)cc3)CN2C(=O)CC1c1ccccc1F (stereo unspecified) | -1.9 | 7.3*
O=C(NCCCSC1CCCCC1)c1ccc(CS(=O)c2ccccc2)o1 (stereo unspecified) | 0.93 | 0.38
CNC(=O)c1c[nH]c2ccc(S(=O)(=O)Nc3ccccc3C)cc2c1=O | · | 0.26
Cc1cc(C)c2c3c(sc2n1)C(=O)N(Cc1ccccc1)C(C)N3 (stereo unspecified) | -0.28 | 0.29
Cc1ccc(-n2c(C)c3c(C)nn4cc(C)cc4c3c2C)cc1 | · | 0.82
CC(C)(C)c1nnc2sc(/C=C/c3ccco3)nn12 | -2.2 | -1.5
CCc1ccc(CN(C(=O)c2nc(S(C)(=O)=O)ncc2Cl)C2CCS(=O)(=O)C2)cc1 (stereo unspecified) | 2 | -0.15
COC(=O)CSc1nc2c(cc1C#N)CCCC2 | 1.6 | 0.02
CCOC(=O)c1c(NC(=O)c2cc(=O)c3cc(C)cc(C)c3o2)sc2c1CCCC2 | 1.5 | -1.5
O=C(CCCn1c(=O)c2cccn2c2ccccc21)NCc1ccco1 | 2.7 | ·
Cc1ccc(C)c(OCc2cc(=O)n3c4c(sc3n2)CCCC4)c1 | 1.1 | -2.9
CC1(C)Cc2c(sc3[nH]c(=S)n(-c4ccc(Br)cc4)c(=O)c23)CO1 | · | -2.2
CCOC(=O)N1CCC(NC(=O)CCCn2nc(C)n3c(cc4sccc43)c2=O)CC1 | 0.11 | -0.28
CC(C)/C(O)=C1/C(=O)O[C@@H](c2ccoc2)[C@]2(C)C(O)[C@@H](O)[C@@]34OC5(C)OC67CC(C)(C(O)[C@]6(O)[C@@H](O)[C@]3(O5)C12)[C@H](CC(=O)O)[C@]74C (stereo partly specified) | 0.2 | ·
CCOC(=O)c1nc(N)c(=O)n(-c2ccc(C)cc2)n1 | · | -7.1
SMILES | TAR Tat displ | CDC25B CDK2 inh
COc1ccc(C2CC(=O)N3CN(CCC(C)C)CSC3=C2C#N)cc1OC (stereo unspecified) | 0.22 | 4.7*
COC(=O)C1Cc2cc(OC)c(OC)cc2C(Cc2ccc(OC)c(OC)c2)=N1 (stereo unspecified) | -0.5 | 8.9*
COc1cccc2c1Oc1[nH]c(-c3ccc(C(=O)O)cc3)nc(=S)c1C2 | 33* | 2.7
Cc1c2c(=O)n(-c3nc4ccccc4s3)[nH]c2cc(=O)n1Cc1ccc(C(=O)O)cc1 | 24* | 13
COC(=O)c1ccc(CSc2ccc3nnc(-c4ccc(C)cc4)n3n2)o1 | · | -0.68
FC(F)(F)C(=C(NC(=S)n1cnc2ccccc21)C(F)(F)C(F)(F)F)C(F)(F)F | · | -3.2
COc1cccc2c1Oc1ncccc1NC2 | 0.72 | 8.6*
CC1=Nc2cc(C(=O)NCc3ccco3)ccc2Sc2c(C)ccc(C)c21 | 1.6 | -0.17
O=C1O[C@H]([C@@H](O)CO)C(O)=C1O | 0.06 | ·
Cc1ccc(/C(O)=C2/C(=O)C(=O)N(CC3CCCO3)C23C(=O)N(C)c2ccccc23)cc1F (stereo unspecified) | 16* | 0.18
CC(=O)NCCNC(=O)c1ccc2c(=O)[nH]c3c(C(=O)NC4CCCC4)sc(=S)n3c2c1 | 16 | ·
Cc1ccc2c(=O)c(C(=O)c3ccc(F)cc3)c[nH]c2n1 | -2 | ·
CCn1cnc2cc(NCc3cccc(Br)c3)ccc21 | 0.37 | 13*
CN1C(=O)C(C)(C)c2cc(S(=O)(=O)N3CCC(N(C)CC4CCCO4)CC3)ccc21 (stereo unspecified) | -0.08 | ·
Cc1nn(CC(=O)NCCCN2CC(C)CC(C)C2)c(=O)c2cc3sccc3n12 (stereo unspecified) | -0.05 | -1.1
COc1ccccc1C1C2=C(Nc3c1c(=O)n(C)c(=O)n3C)c1ccccc1C2=O (stereo unspecified) | -0.35 | -1.2
